Laboratory results: the supplement of paper PMC11624193, “Coupling cellular drug-target engagement to downstream pharmacology with CeTEAM” (Nature Communications, 2024)
Where a name gives a salt, the structure may show the parent alone. A number with no mark means an inactive call.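 Rule for the calls: active = log2 fold change beyond 2 SD from the library mean after excluding viability outliers; inactive = within 2 SD.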

Each compound was assayed against PARP1 L713F-nLuc biosensor (HCT116) (UniProt P09874) (assay: PARP1 L713F-nLuc/akaLuc ratio relative to DMSO control (biosensor stabilization) (fold change); higher = more PARP1 biosensor stabilization (target engagement / stabilizer), active = hit call of the paper). Details: stock concentration (mM; final µM = stock mM x 1): 10; 24 h.
Sequence of PARP1 L713F-nLuc biosensor (HCT116) (P09874 whole entry L713F, looked up): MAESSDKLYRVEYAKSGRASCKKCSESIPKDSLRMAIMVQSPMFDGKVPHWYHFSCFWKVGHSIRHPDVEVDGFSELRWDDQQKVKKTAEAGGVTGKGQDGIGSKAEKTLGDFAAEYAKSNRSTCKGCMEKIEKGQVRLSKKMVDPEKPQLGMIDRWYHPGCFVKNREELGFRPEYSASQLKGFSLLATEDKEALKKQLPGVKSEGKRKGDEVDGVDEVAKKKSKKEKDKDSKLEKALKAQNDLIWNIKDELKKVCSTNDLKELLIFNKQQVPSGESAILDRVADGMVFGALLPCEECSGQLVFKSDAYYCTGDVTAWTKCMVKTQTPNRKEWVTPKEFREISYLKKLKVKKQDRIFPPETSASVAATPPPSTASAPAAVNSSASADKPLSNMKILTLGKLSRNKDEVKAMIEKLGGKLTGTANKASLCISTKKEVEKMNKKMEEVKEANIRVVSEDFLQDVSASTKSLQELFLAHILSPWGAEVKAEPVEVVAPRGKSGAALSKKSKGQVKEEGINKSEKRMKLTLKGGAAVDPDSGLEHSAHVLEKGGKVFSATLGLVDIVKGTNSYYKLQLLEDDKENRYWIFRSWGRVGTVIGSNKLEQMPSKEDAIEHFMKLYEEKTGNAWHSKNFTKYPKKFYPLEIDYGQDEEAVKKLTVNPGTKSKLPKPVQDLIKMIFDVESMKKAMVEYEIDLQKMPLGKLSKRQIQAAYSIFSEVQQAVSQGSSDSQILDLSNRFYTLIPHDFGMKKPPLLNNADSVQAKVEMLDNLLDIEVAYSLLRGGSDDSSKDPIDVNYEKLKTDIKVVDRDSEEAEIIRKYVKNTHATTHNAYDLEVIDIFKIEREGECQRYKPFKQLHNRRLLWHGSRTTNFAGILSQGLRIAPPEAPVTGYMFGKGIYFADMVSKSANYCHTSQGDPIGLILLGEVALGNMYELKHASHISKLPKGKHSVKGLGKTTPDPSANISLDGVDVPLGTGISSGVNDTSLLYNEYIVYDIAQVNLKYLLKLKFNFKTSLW

| SMILES | PARP1 L713F-nLuc/akaLuc ratio |
| --- | --- |
| C=CC(=O)Nc1cccc(Nc2nc(Nc3ccc(N4CCN(C(C)=O)CC4)cc3OC)ncc2C(F)(F)F)c1 [Rociletinib (CO-1686, AVL-301)] | 0.886 |
| O=c1[nH]nc2c3c(cccc13)N=C(CN1Cc3ccccc3C1)N2 | 8.18 (active) |
| CN(C)C[C@@H]1CCn2cc(c3ccccc32)C2=C(C(=O)NC2=O)c2cn(c3ccccc23)CCO1 [Ruboxistaurin (hydrochloride)] | 0.778 |
| CC(C(=O)Nc1cccc(/N=C/c2c(O)ccc3ccccc23)c1)c1ccccc1 (configuration not stated) [Salermide] | 0.605 |
| N#Cc1c[nH]c2ccc(-c3ccc(-c4c(O)cccc4O)cc3)cc12 | 0.933 |
| Nc1nc(Cl)nc2c1ncn2[C@@H]1O[C@H](CO)[C@@H](O)[C@@H]1F [Clofarabine] | 0.577 |
| NC(=O)c1cccc2[nH]c(-c3ccc(C4CCCN4)cc3F)nc12 (configuration not stated) | 4.24 (active) |
| CC(O)c1cc(C(=O)N[C@@H](C)Cn2ccc(-c3ccc(C#N)c(Cl)c3)n2)n[nH]1 (some centres not stated) [Darolutamide (ODM-201)] | 0.613 |
| COc1cc2ncnc(Oc3cccc(NC(=O)Nc4cc(C(C)(C)C(F)(F)F)on4)c3)c2cc1OC | 1.02 |
| O=C(O)CNC(=O)c1ncc(-c2cccc(F)c2)cc1O | 0.618 |
| Cc1ccc(F)c(NC(=O)Nc2ccc(-c3cccc4[nH]nc(N)c34)cc2)c1 [Linifanib (ABT-869)] | 3.59 (active) |
| Clc1ccc(-c2csc(NN=C3CCCC3)n2)cc1 | 0.775 |
